Peg3 promoter: Peg3 promoter activity inhibition; inhibition, % at 20 µM; HeLa PEG-Prom luciferase reporter, luminescence, overnight; 360,000 compounds, 1.7% hits;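 active means inhibition of at least 50% at 20 µM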
ABHD5 PLIN5 PPI: inhibitors of human ABHD5-perilipin-5 interaction; Split G. princeps luciferase complementation, luminescence, 4 h; inhibition, % at 4 µM; 360,000 compounds, 0.78% hits;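 active means inhibition above the mean inhibition across every tested compound plus 3 SD, cut at about 22% in these data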
Target sequence (Q00G26 whole entry, looked up): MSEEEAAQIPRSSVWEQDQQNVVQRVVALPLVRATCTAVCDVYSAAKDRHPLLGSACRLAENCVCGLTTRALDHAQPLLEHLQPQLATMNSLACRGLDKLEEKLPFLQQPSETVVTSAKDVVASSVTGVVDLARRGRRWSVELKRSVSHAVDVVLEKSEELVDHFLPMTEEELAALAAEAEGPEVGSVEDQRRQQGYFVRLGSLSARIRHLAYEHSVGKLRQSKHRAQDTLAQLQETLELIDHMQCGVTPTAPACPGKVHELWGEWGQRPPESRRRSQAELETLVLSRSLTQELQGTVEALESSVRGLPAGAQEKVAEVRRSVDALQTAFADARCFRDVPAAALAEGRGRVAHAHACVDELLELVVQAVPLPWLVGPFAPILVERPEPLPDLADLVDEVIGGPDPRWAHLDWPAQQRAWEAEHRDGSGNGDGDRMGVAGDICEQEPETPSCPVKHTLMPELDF
Target sequence (Q8WTS1 whole entry, looked up): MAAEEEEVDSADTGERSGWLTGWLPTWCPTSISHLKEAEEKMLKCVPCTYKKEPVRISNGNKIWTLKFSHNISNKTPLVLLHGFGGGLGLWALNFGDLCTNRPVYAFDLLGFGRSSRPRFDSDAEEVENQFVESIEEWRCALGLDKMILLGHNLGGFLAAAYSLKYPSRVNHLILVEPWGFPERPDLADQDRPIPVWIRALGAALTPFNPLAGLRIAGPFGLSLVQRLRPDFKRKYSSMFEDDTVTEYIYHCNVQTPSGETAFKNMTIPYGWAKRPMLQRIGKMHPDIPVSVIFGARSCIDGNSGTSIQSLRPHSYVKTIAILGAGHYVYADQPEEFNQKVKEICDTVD
EWS-Fli inh: inhibitors of EWS/Fli oncoprotein transcriptional activity | inhibition, % at 12.6 µM | AID 651661 | A673 NR0B1-luciferase reporter, viability-normalised | 350,000 compounds, 0.67% hits;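 active means mean inhibition of at least 50% after viability correction, with every replicate also passing that limit; inconclusive means mean reaches 50% but only one of two replicates passes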;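 further: firefly luciferase signal divided by Alamar Blue viability fluorescence both relative to DMSO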
Shn3 inh set2: Schnurri-3 reporter inhibition in Clone20 osteoblasts | Clone20 osteoblast Shn3 3'UTR firefly luciferase, 24 h | 360,000 compounds, 0.52% hits | inhibition, % at 12.5 µM;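 active means mean inhibition of at least 75% with every replicate also reaching 75%; inconclusive means mean inhibition at least 75% but some replicate below; inactive means mean inhibition below 75%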
PAX8 reporter: PAX8 transcriptional activity inhibition. RMG-I TPO-luciferase reporter, SteadyGlo, 24 h. inhibition, % at 12.6 µM. 360,000 compounds, 1.2% hits. AID 652154;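 active means mean replicate inhibition at least 60% with every replicate also reaching 60%; inconclusive means only one of the two criteria is met; inactive means mean below 60% and not all replicates reaching 60%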;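 further: luciferase light reporting Pax8 driven TPO promoter activity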
MITF TRPM1 inh: MITF TRPM1 promoter inhibition in SK-MEL-5 cells. SK-MEL-5 TRPM1 promoter luciferase, 24 h. inhibition, % at 12.5 µM. 330,000 compounds, 0.83% hits. AID 488899;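 active means mean inhibition across replicates of 60% or more, whatever share of single replicates reaches that level; inconclusive means some that reach 60%, reason not given; inactive means mean inhibition across replicates below 60%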
Hits are given with their value; n = inactive; u = inconclusive; x = not tested or not shown. Most compounds without a hit are left out; they make up all but 3% or so of the library.

SMILES	Peg3 promoter	ABHD5 PLIN5 PPI	EWS-Fli inh	Shn3 inh set2	PAX8 reporter	MITF TRPM1 inh
C[C@@H]1CN([C@@H](C)CO)C(=O)c2cc(NC(=O)Nc3ccc(F)cc3)ccc2O[C@H]1CN(C)C(=O)NC1CCCCC1	x	x	n	x	n	x
O=C(NCC1CC1)[C@H]1[C@H](CO)[C@H]2Cn3c(cccc3=O)[C@H]2N1Cc1cncnc1	x	x	n	x	x	x
COc1ccc(C(=O)O/N=C(\N)c2ccccc2)c(OC)c1	n	n	71	n	n	n
CC(=O)N(C)C[C@H]1Oc2ncc(C#CC(C)(C)O)cc2C(=O)N([C@@H](C)CO)C[C@@H]1C	x	x	n	x	x	x
NC(=O)[C@H]1CC2(CC(c3cccc(NC(=O)CC(c4ccccc4)c4ccccc4)c3)=NO2)CN1C(=O)C(c1ccccc1)c1ccccc1 (stereo partly drawn)	n	n	n	n	69	n
CCOc1ccc(C(=O)NCC(=O)OCc2c(C)noc2C)cc1	n	n	n	n	72.9	n
C[C@@H]1CN([C@@H](C)CO)S(=O)(=O)c2ccc(C3=CCCC3)cc2O[C@H]1CN(C)C(=O)C1CCOCC1	x	x	n	x	n	x
CCNC(=O)c1cc2c(c(-c3cccc(-c4cccc(C(=O)N(C)C)c4)c3)n1)[C@@H](CCO)N([S@](=O)C(C)(C)C)C2	x	x	n	x	n	x
O=C(N/N=C/c1ccc(Br)s1)c1ccco1	n	n	n	n	n	n
CCOC(=O)c1cnc(-n2nc(C)cc2C)nc1NCc1ccc2c(c1)OCO2	n	n	x	93.6	n	n
C[C@@H]1CN([C@H](C)CO)C(=O)c2cc(NC(=O)CCN3CCOCC3)ccc2O[C@H]1CN(C)Cc1ccc(Cl)c(Cl)c1	x	x	x	x	n	x
Cc1ncc(CO)c(/C=N/NC(=O)c2cc3c(s2)CCCC3)c1O	n	n	n	91.3	n	n
C/C=C/c1ccc2c(c1)O[C@H](CN(C)C(C)=O)[C@@H](C)CN([C@H](C)CO)S2(=O)=O	x	x	n	x	x	x
CC(C)c1ccc(NC(=O)Nc2nc(C(N)c3ccccc3Cl)cs2)cc1 (stereo not drawn)	88	n	n	n	n	x
C[C@@H]1CN([C@H](C)CO)C(=O)c2cc(NC(=O)CCCN(C)C)ccc2O[C@@H](C)CCCCO[C@H]1CN(C)Cc1ccc2c(c1)OCO2	x	x	n	x	n	x
CCOc1cc(C(c2c(C)[nH][nH]c2=O)c2c(C)[nH][nH]c2=O)ccc1OCc1ccc([N+](=O)[O-])cc1	n	n	x	n	x	n
C[C@@H]1CN([C@@H](C)CO)C(=O)c2cc(NC(=O)Cn3cnnn3)ccc2O[C@H]1CN(C)Cc1ccc(Cl)c(Cl)c1	x	x	62.9	x	n	x
CC(C)C(=O)NC(c1ccc([N+](=O)[O-])cc1)c1c(O)ccc2ccccc12 (stereo not drawn)	52	n	x	n	x	n
CCCNC(=O)C[C@H]1CC[C@H]2[C@H](COc3ccc(NC(=O)Cc4ccccc4)cc3C(=O)N2C)O1	x	x	n	x	n	x
CC(C)NC(=O)N1[C@H](CO)[C@@H]2c3ccccc3N(C(=O)C3CCCCC3)C[C@@H]21	x	x	n	x	n	x
COc1ccc(C(=O)/C=C/c2ccc(O)cc2)cc1	n	n	n	n	x	n
CCN(CC(=O)NC(C)(C)C)C(=O)c1ccccc1SCC(=O)NC1CCCCCCC1	n	n	n	n	n	n
O=C(c1ccc2c(c1)OCO2)N1CCN(c2ccc(C(F)(F)F)cn2)CC1	n	n	n	n	132	n
CCCC#Cc1ccc([C@@H]2[C@@H](C#N)N(C(=O)C3CCCCC3)[C@@H]2CO)cc1	x	x	n	x	n	x
Cc1ccc(S(=O)(=O)Nc2ccc3c(c2)C(=O)N([C@H](C)CO)C[C@H](C)[C@@H](CN(C)Cc2ccc(Cl)c(Cl)c2)OCCCC[C@H](C)O3)cc1	x	x	n	x	66.2	x
SMILES	Peg3 promoter	ABHD5 PLIN5 PPI	EWS-Fli inh	Shn3 inh set2	PAX8 reporter	MITF TRPM1 inh
COc1ccc(-c2nc(-c3ccc(NC(=O)c4ccncc4)cc3)no2)cc1OC	99	n	x	90	x	x
Cc1cc(C(=O)Nc2cccc3c2O[C@@H](CN(C)Cc2ccccc2)[C@@H](C)CN([C@H](C)CO)C3=O)n(C)n1	x	x	n	x	n	x
OC[C@@H]1[C@H](c2ccc(C#CC3CCCC3)cc2)[C@H]2CN(CCC(F)(F)F)CCCCN12	x	x	60	x	n	x
COc1ccc(S(=O)(=O)Nc2ccc3c(c2)CC(=O)N([C@@H](C)CO)C[C@H](C)[C@H](CN(C)CC2CCCCC2)O3)cc1	x	x	n	x	x	x
CC(=O)CC1c2ccccc2C=C(c2ccsc2)N1c1ccc(-c2cccs2)cc1 (stereo not drawn)	x	n	n	x	74.7	x
Cc1cccc(/C=C/C(=O)c2cc(Br)ccc(=O)c2O)c1	n	23	x	n	x	n
O=C(Cc1ccccn1)N1CC2(C1)[C@H](c1ccccc1)[C@H](CO)N2C(=O)c1ccncc1	x	x	n	x	n	x
COc1ccc(NC(=O)Nc2ccc3c(c2)C(=O)N([C@@H](C)CO)C[C@H](C)[C@@H](CN(C)C(=O)c2ccccc2)OCCCC[C@H](C)O3)cc1	x	x	n	x	n	x
CC1=C(C(=O)OCc2ccc3c(c2)OCO3)C(c2ccc(F)cc2)NC(=O)N1 (stereo not drawn)	55.3	n	x	n	x	n
N#Cc1cccc(C=C(C(=O)c2ccccc2)c2ccccc2)c1	x	22	n	x	n	x
CC[C@]12c3[nH]c4ccc(Cl)cc4c3CCN1C(=O)[C@@H](CC(=O)NC/C=C(\C)CCC=C(C)C)C[C@@H]2C(=O)N1CCN(C(=O)C2CC2)CC1	60	n	n	n	75	n
C[C@@H]1CCCCO[C@H](CN(C)C(=O)Nc2ccc(F)cc2)[C@@H](C)CN([C@@H](C)CO)C(=O)c2cc(NC(=O)NC3CCCCC3)ccc2O1	x	x	n	x	66	x
CC(=O)N1[C@@H]2CN(C(=O)c3ccc(F)cc3)c3ccccc3[C@@H]2[C@@H]1CO	x	x	n	x	n	x
Nc1cccc2c1C(=O)N(C(=O)/C=C/c1ccc(F)cc1)C2=O	102	n	n	n	n	n
CCCN1[C@@H]2c3ccc(C4=CCCCC4)c(=O)n3C[C@H]1[C@H](CO)[C@H]2C(=O)NCCOC	x	x	n	x	x	x
O=C(CCN1C(=O)/C(=C/c2ccccc2Cl)SC1=S)Nc1cccnc1	n	n	n	n	n	n
COc1cccc(NC(=O)N[C@H]2CC[C@@H](CC(=O)NCc3ccncn3)O[C@@H]2CO)c1	x	x	n	x	n	x
COC(=O)c1cccc(-n2sc3ccccc3c2=O)c1	n	91.4	n	n	n	n
C[C@H]1CN([C@@H](C)CO)C(=O)c2cccc(NC(=O)Nc3ccc(F)cc3)c2O[C@H]1CN(C)C(=O)Nc1ccc(C(F)(F)F)cc1	x	x	n	x	79.5	x
C[C@H]1CN([C@@H](C)CO)S(=O)(=O)c2ccc(C#CCC3CCCC3)cc2O[C@@H]1CN(C)Cc1ccc(C(=O)O)cc1	x	x	n	x	x	x
COCC(=O)Nc1ccc2c(c1)OC[C@H](C)N(C(=O)c1ccccc1F)C[C@@H](C)[C@@H](OC)CN(C)C2=O	x	x	n	x	x	x
O=C(Oc1ccccc1C(=O)Nc1ccccc1)c1ccccc1Br	n	n	53	n	n	n
N/C(=N\OC(=O)Nc1ccccc1)c1ncc([N+](=O)[O-])s1	n	n	n	n	n	68
Cc1nn(Cc2c(Cl)cccc2Cl)c(C)c1NC(=O)c1cn(-c2ccccc2)nc1-c1ccccc1	114.5	n	x	87.7	x	87.4
COc1ccccc1CNC(=O)C[C@@H]1CC[C@@H](NC(=O)CC2CC2)[C@H](CO)O1	x	x	n	x	n	x
